# In PubChem BioAssay AID463173 (ICCB-Longwood Screening Facility, Harvard Medical School, 2010):
# Screen size: about 52,000 compounds; about 4,300 (8.3%) were called active. Rule as the data show it: active = survival mostly below about 52% (no sharp cut-off); inactive = mostly above about 56%. Shown is part of a subset that was picked to be rich in actives.
# System: DeltatarO mutant
# Assay: growth inhibition of S. aureus wild type versus tarO mutant, primary screen, teichoic acid synthesis inhibitors, RN4220, OD600 (AID 463173)
# Conditions: OD600, 18 h, hits give low values, screened at 18.75 µg/mL (by protocol)
row,Structure (SMILES),survival
1,COc1cccc2sc(N(Cc3cccnc3)C(=O)C3CCCCC3)nc12,86% (inactive)
2,COc1cccc(C(=O)Nc2ccc3oc(-c4ccc5ccccc5c4)nc3c2)c1,55% (inactive)
3,CCSc1nc2sc3c(c2c(=O)n1-c1ccc(C)cc1)CCCC3,0% (active)
4,O=C(NCCS(=O)(=O)N1CCN(c2cccc(Cl)c2)CC1)C(c1ccccc1)c1ccccc1,72% (inactive)
5,CCS(=O)(=O)c1ncc(Cl)c(C(=O)NCc2ccccc2)n1,50% (inactive)
6,CCCCSc1nc(-c2ccc(OC)cc2)ccc1C#N,52% (inactive)
7,Cc1ccc(C)c(NC(=O)CCCn2nc(C)c3sc4ccccc4c3c2=O)c1,85% (inactive)
8,CCOC(=O)c1c(C)n(-c2ccccc2)c2ccc(OC(=O)c3ccccc3Cl)cc12,54% (inactive)
9,Cc1cccn2cc(-c3cccc(NS(=O)(=O)c4ccc(Cl)c(Cl)c4)c3)nc12,101% (inactive)
10,Cc1ccc(C(=O)Nc2nnc(S(=O)(=O)N3CCOCC3)s2)cc1,68% (inactive)
11,COc1cc(CNCCSc2nnnn2C)cc(Cl)c1OCc1ccccc1,44% (active)
12,Nc1ncnc2nc(SCC(=O)O)[nH]c12,86% (inactive)
13,Cc1ccc(CSc2nnc(-c3ccc(O)cc3)o2)cc1,84% (inactive)
14,Cc1ccc(OCC(=O)Nc2ccc(OCc3cc(=O)n4cccc(C)c4n3)cc2)cc1C,-5% (active)
15,Cc1cccc(OCC(=O)Nc2nnc(S(=O)(=O)N3CCCCCC3)s2)c1,48% (active)
16,CCOc1ccccc1NC(=O)c1c(NC(=O)C(C)Oc2cccc(Cl)c2)sc2c1CCCCC2 (configuration not stated),64% (inactive)
17,COc1ccc(CNc2nc(-c3ccc(OC)c(OC)c3)cc(C(F)(F)F)n2)cc1,11% (active)
18,O=C(O)CSc1nc2ccccc2c(=O)n1-c1ccccc1,78% (inactive)
19,COCCN(Cc1ccco1)C(=O)c1cc2c(=O)[nH]c3ccc(C)cc3c2s1,53% (inactive)

row,Structure (SMILES),survival
1,Cc1cccn2c(=O)cc(CSc3nnc(NC(=O)COc4ccccc4)s3)nc12,84% (inactive)
2,COc1cccc(CNC(=O)c2c(C)oc3ncnc(N4CCOCC4)c23)c1,87% (inactive)
3,S=C(NC12CC3CC(CC(C3)C1)C2)N1CCOCC1,98% (inactive)
4,CCOC(=O)c1cc(-c2ccc(OC)cc2)nn1Cc1ccccc1,66% (inactive)
5,COc1ccc(S(=O)(=O)N(Cc2nc(-c3cccc(C)c3)no2)C2CCCCC2)cc1,57% (inactive)
6,Cc1ccc(NC(=O)C(Cc2ccccc2)n2cccc2)c(C)c1 (configuration not stated),67% (inactive)
7,Cc1ccc2nc(NC(=O)c3cc(=O)c4cc(Cl)ccc4o3)sc2c1,47% (inactive)
8,O=c1sc2ccccc2n1CCc1ccccc1,104% (inactive)
9,CCCCN1C(C(=O)c2ccccc2)=C(OC(C)=O)c2ccccc2S1(=O)=O,-4% (active)
10,COc1cccc(CNC(=O)Cn2c(C)c3cnn(-c4ccccc4)c(=O)c3c2C)c1,94% (inactive)
11,Cc1ccc(-c2nnc(SCc3cccc(C#N)c3)o2)cc1,62% (inactive)
12,CCOC(=O)c1cnc2c(C(F)(F)F)cccc2c1Cl,82% (inactive)
13,CC(C)(C)NC(=O)COc1ccc(CNc2ccc3c(c2)OCCO3)cc1,87% (inactive)
14,Cc1ccc(-c2nc3ccccn3c2Nc2ccc3c(c2)OCCO3)o1,45% (inactive)
15,O=C(c1cccc(Cl)c1)n1nc(-c2cccnc2)nc1NCc1ccccc1,53% (inactive)
16,Cc1ccc(S(=O)(=O)N(CC(=O)Nc2c(C)cccc2C)c2cccc(Cl)c2)cc1,46% (active)
17,CCc1cccc(NC(=O)C2CCCN2S(=O)(=O)c2ccc3nc(-c4ccccc4)[nH]c3c2)c1 (configuration not stated),35% (active)
18,CC(=O)N1CCc2c(sc(NC(=O)CSc3ccc(C)cc3)c2-c2nc3ccccc3s2)C1,92% (inactive)
19,Cc1cccc(OCCn2c(-c3ccc(Cl)cc3)nc3ccccc3c2=O)c1,105% (inactive)

row,Structure (SMILES),survival
1,Cc1ccccc1OCCSc1nc(C)c(Cc2ccccc2)c(=O)[nH]1,97% (inactive)
2,COc1ccc(C(=O)NCCn2cc(SCc3cccc(F)c3)c3ccccc32)cc1OC,52% (inactive)
3,Cc1ccc(C)c(-c2nc(Cn3c(=O)cc(-c4ccccc4)c4c(C)nn(C)c43)c(C)o2)c1,130% (inactive)
4,O=C(Nc1cccc(Cl)c1)C(Cc1ccccc1)n1cccc1 (configuration not stated),11% (active)
5,Cc1cc(OCC(=O)Nc2ccc3c(c2)OCCO3)cc(C)c1Cl,77% (inactive)
6,Cc1oc(-c2cccc(Cl)c2)nc1CN1CCCC(C(=O)NCc2ccc(Cl)cc2)C1 (configuration not stated),-1% (active)
7,Cc1n[nH]c(=S)n1CC(=O)n1c2c(c3ccccc31)CCCC2,91% (inactive)
8,CCc1ccccc1N(C)C(=O)c1cc2c(=O)oc3ccccc3c2s1,42% (inactive)
9,O=C(CSc1nc2ccccc2n1Cc1ccccc1)Nc1ccccn1,81% (inactive)
10,CCc1cccc(NS(=O)(=O)c2ccc3c(c2)n(C)c(=O)c(=O)n3C)c1,73% (inactive)
11,COC(=O)c1c(NC(=O)C(C)Oc2ccc(Cl)c(C)c2)sc(C)c1C (configuration not stated),15% (active)
12,COc1ccc(S(=O)(=O)NC2(C(F)(F)F)NC(=O)N(CCc3ccccc3)C2=O)cc1 (configuration not stated),99% (inactive)
13,COc1cccc(CNC(=O)Cn2c(=O)ccc3cc(S(=O)(=O)N4CCC(C)CC4)ccc32)c1,99% (inactive)
14,Cc1ccc(NC(=O)CSc2ncnc3c2sc2ccccc23)cc1C,113% (inactive)
15,CCOc1ccc(-c2cccc(NS(=O)(=O)c3ccccc3C(F)(F)F)c2)nn1,91% (inactive)
16,NC(=O)c1ccc(-c2ccccc2)cc1C(N)=O,66% (active)
17,O=C(Cn1ncc2c(Cl)cccc21)NCc1cccc(Cl)c1,110% (inactive)
18,COc1ccc(NC(=O)c2c(NC(=O)COc3ccc(Cl)cc3)sc3c2CCCCC3)cc1,135% (inactive)
19,O=C(NC1CCCC1)C(c1ccccc1)N(Cc1ccccc1F)C(=O)c1ccco1 (configuration not stated),102% (inactive)
